# About 2,000 (36%) of roughly 5,500 compounds were called active. Inconclusive results (about 18%) are left out. The list shows a part of the results. Unmarked numbers belong to inactive results. Rule as the data show it: active = normalized growth mostly below about 0.91 (no sharp cut-off); inconclusive = no clear call, values can overlap the other calls; inactive = mostly above about 0.92.
# Assay: chemical genetic growth profiling, strain panel (AID 1159580);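 also: tested at 20 µM; growth read once vehicle control cultures reached saturation at 30 °C; 1 = growth at the plate median or of vehicle wells; lower values mean less growth of the strain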
# Conditions: growth OD
# [1] = S. cerevisiae deletion strains, locus YAL013W, strain DEP1, stronger effect = lower value
# [2] = S. cerevisiae deletion strains, locus YBR229C, strain ROT2, stronger effect = lower value
# [3] = S. cerevisiae deletion strains, locus YCL061C, strain MRC1, stronger effect = lower value
# [4] = S. cerevisiae deletion strains, locus YDL101C, strain DUN1, stronger effect = lower value
# [5] = S. cerevisiae deletion strains, locus YDR150W, strain NUM1, stronger effect = lower value
# [6] = S. cerevisiae deletion strains, locus YEL061C, strain CIN8, stronger effect = lower value
# [7] = S. cerevisiae deletion strains, locus YGR078C, strain PAC10, stronger effect = lower value
# [8] = S. cerevisiae deletion strains, locus YHR030C, strain SLT2, stronger effect = lower value
# [9] = S. cerevisiae deletion strains, locus YHR087W, strain rtc3, stronger effect = lower value
# [10] = S. cerevisiae deletion strains, locus YJR043C, strain POL32, stronger effect = lower value
# [11] = S. cerevisiae deletion strains, locus YJR075W, strain HOC1, stronger effect = lower value
# [12] = S. cerevisiae deletion strains, locus YLR039C, strain RIC1, stronger effect = lower value
# [13] = S. cerevisiae deletion strains, locus YLR058C, strain SHM2 (second series), stronger effect = lower value
# [14] = S. cerevisiae deletion strains, locus YLR085C, strain ARP6, stronger effect = lower value
# [15] = S. cerevisiae deletion strains, locus YLR262C, strain YPT6, stronger effect = lower value
# [16] = S. cerevisiae deletion strains, locus YML094W, strain GIM5, stronger effect = lower value
# [17] = S. cerevisiae deletion strains, locus YMR219W, strain ESC1, stronger effect = lower value
# [18] = S. cerevisiae deletion strains, locus YMR263W, strain SAP30, stronger effect = lower value
# [19] = S. cerevisiae deletion strains, locus YNL153C, strain GIM3, stronger effect = lower value
# [20] = S. cerevisiae deletion strains, locus YNL298W, strain CLA4 (second series), stronger effect = lower value
# [21] = S. cerevisiae deletion strains, locus YNL322C, strain KRE1, stronger effect = lower value
# [22] = S. cerevisiae deletion strains, locus YNR030W, strain Alg12, stronger effect = lower value
# [23] = S. cerevisiae deletion strains, locus YPL055C, strain LGE1, stronger effect = lower value
# [24] = S. cerevisiae deletion strains, locus YPL241C, strain CIN2, stronger effect = lower value
# [25] = S. cerevisiae deletion strains, locus YPR135W, strain CTF4, stronger effect = lower value
smiles,measurement,setting,value
CC(C)(C)c1cc(C(=O)NNC(=O)c2cc(C(F)(F)F)cc(C(F)(F)F)c2)n(Cc2ccc(F)cc2)n1,normalized growth,[1],0.979
same,normalized growth,[2],1.03
same,normalized growth,[3],1.04
same,normalized growth,[4],0.964
same,normalized growth,[5],1.01
same,normalized growth,[6],0.979
same,normalized growth,[7],1.01
same,normalized growth,[8],1
same,normalized growth,[9],0.994
same,normalized growth,[10],0.997
same,normalized growth,[11],1.08
same,normalized growth,[12],1.02
same,normalized growth,[13],1.04
same,normalized growth,[14],0.999
same,normalized growth,[15],1.02
same,normalized growth,[16],0.987
same,normalized growth,[17],1
same,normalized growth,[18],1.02
same,normalized growth,[19],1
same,normalized growth,[20],0.984
same,normalized growth,[21],0.99
same,normalized growth,[22],0.997
same,normalized growth,[23],0.976
same,normalized growth,[24],1.01
same,normalized growth,[25],0.927
Cc1cc(C)c(Cn2nc(C(C)(C)C)cc2C(=O)Nc2cccc(C(F)(F)F)c2)c(C)c1,normalized growth,[1],0.991
same,normalized growth,[2],1.06
same,normalized growth,[3],0.99
same,normalized growth,[4],0.999
same,normalized growth,[5],1.16
same,normalized growth,[6],0.986
same,normalized growth,[7],0.998
same,normalized growth,[8],1.1
same,normalized growth,[9],0.999
same,normalized growth,[10],0.927
same,normalized growth,[12],1.02
same,normalized growth,[13],1
same,normalized growth,[14],1.01
same,normalized growth,[15],1.02
same,normalized growth,[16],1
same,normalized growth,[17],0.998
same,normalized growth,[18],0.988
same,normalized growth,[19],1
same,normalized growth,[20],1.02
same,normalized growth,[21],0.992
same,normalized growth,[22],0.994
same,normalized growth,"S. cerevisiae deletion strains, locus YOL006C, strain TOP1, stronger effect = lower value",1.06
same,normalized growth,[23],1.05
same,normalized growth,[24],0.995
same,normalized growth,[25],1.07
same,normalized growth,"S. cerevisiae strains, strain wild type, stronger effect = lower value",1
CC(C)(C)c1cc(C(=O)Nc2ccc3c(c2)OCO3)n(Cc2ccc(F)cc2)n1,normalized growth,"S. cerevisiae deletion strains, locus YAR019C, strain CDC15, stronger effect = lower value",0.987
same,normalized growth,"S. cerevisiae deletion strains, locus YBL105C, strain PKC1, stronger effect = lower value",0.968
same,normalized growth,"S. cerevisiae deletion strains, locus YBR135W, strain CKS1, stronger effect = lower value",0.979
same,normalized growth,"S. cerevisiae deletion strains, locus YBR136W, strain MEC1, stronger effect = lower value",0.99
same,normalized growth,"S. cerevisiae deletion strains, locus YBR160W, strain CDC28, stronger effect = lower value",0.98
same,normalized growth,"S. cerevisiae deletion strains, locus YDL017W, strain CDC7, stronger effect = lower value",0.989
same,normalized growth,"S. cerevisiae deletion strains, locus YDL028C, strain MPS1, stronger effect = lower value",0.991
same,normalized growth,[4],0.997
same,normalized growth,"S. cerevisiae deletion strains, locus YDL108W, strain KIN28, stronger effect = lower value",0.986
same,normalized growth,"S. cerevisiae deletion strains, locus YDL132W, strain cdc53, stronger effect = lower value",0.972
same,normalized growth,"S. cerevisiae deletion strains, locus YDL214C, strain PRR2, stronger effect = lower value",0.908
same,normalized growth,"S. cerevisiae deletion strains, locus YDR052C, strain DBF4, stronger effect = lower value",0.988
same,normalized growth,"S. cerevisiae deletion strains, locus YDR054C, strain cdc34, stronger effect = lower value",0.993
same,normalized growth,"S. cerevisiae deletion strains, locus YDR226W, strain ADK1, stronger effect = lower value",0.983
same,normalized growth,"S. cerevisiae deletion strains, locus YDR477W, strain SNF1, stronger effect = lower value",0.938
same,normalized growth,"S. cerevisiae deletion strains, locus YER123W, strain YCK3, stronger effect = lower value",0.906
same,normalized growth,"S. cerevisiae deletion strains, locus YER133W, strain GLC7, stronger effect = lower value",0.955
same,normalized growth,"S. cerevisiae deletion strains, locus YFL009W, strain cdc4, stronger effect = lower value",0.994
same,normalized growth,"S. cerevisiae deletion strains, locus YFL029C, strain CAK1, stronger effect = lower value",0.98
same,normalized growth,"S. cerevisiae deletion strains, locus YFR003C, strain YPI1, stronger effect = lower value",0.991
same,normalized growth,"S. cerevisiae deletion strains, locus YFR019W, strain FAB1, stronger effect = lower value",0.938
same,normalized growth,"S. cerevisiae deletion strains, locus YFR028C, strain CDC14, stronger effect = lower value",0.978
same,normalized growth,"S. cerevisiae deletion strains, locus YGR040W, strain KSS1, stronger effect = lower value",0.916
same,normalized growth,"S. cerevisiae deletion strains, locus YGR052W, strain FMP48, stronger effect = lower value",0.997
same,normalized growth,"S. cerevisiae deletion strains, locus YGR092W, strain DBF2, stronger effect = lower value",0.902
same,normalized growth,[8],0.878
same,normalized growth,"S. cerevisiae deletion strains, locus YHR079C, strain IRE1, stronger effect = lower value",0.926
same,normalized growth,"S. cerevisiae deletion strains, locus YHR082C, strain KSP1, stronger effect = lower value",0.984
same,normalized growth,"S. cerevisiae deletion strains, locus YHR205W, strain SCH9, stronger effect = lower value",0.86
same,normalized growth,"S. cerevisiae deletion strains, locus YIL147C, strain SLN1, stronger effect = lower value",0.99
same,normalized growth,"S. cerevisiae deletion strains, locus YJL095W, strain BCK1, stronger effect = lower value",0.877
same,normalized growth,"S. cerevisiae deletion strains, locus YJL128C, strain PBS2, stronger effect = lower value",0.977
same,normalized growth,"S. cerevisiae deletion strains, locus YJL157C, strain FAR1, stronger effect = lower value",0.909
same,normalized growth,"S. cerevisiae deletion strains, locus YJR016C, strain ILV3, stronger effect = lower value",0.981
same,normalized growth,"S. cerevisiae deletion strains, locus YJR066W, strain TOR1 (second series), stronger effect = lower value",0.889
same,normalized growth,"S. cerevisiae deletion strains, locus YJR066W, strain TOR1, stronger effect = lower value",0.999
same,normalized growth,"S. cerevisiae deletion strains, locus YKL048C, strain ELM1, stronger effect = lower value",0.931
same,normalized growth,"S. cerevisiae deletion strains, locus YKL067W, strain YNK1, stronger effect = lower value",0.94
same,normalized growth,"S. cerevisiae deletion strains, locus YKL101W, strain HSL1, stronger effect = lower value",0.891
same,normalized growth,"S. cerevisiae deletion strains, locus YKL193C, strain SDS22, stronger effect = lower value",0.987
same,normalized growth,"S. cerevisiae deletion strains, locus YKL203C, strain TOR2, stronger effect = lower value",0.994
same,normalized growth,"S. cerevisiae deletion strains, locus YLR113W, strain HOG1, stronger effect = lower value",0.858 (active)
same,normalized growth,"S. cerevisiae deletion strains, locus YLR133W, strain CKI1, stronger effect = lower value",0.918
same,normalized growth,"S. cerevisiae deletion strains, locus YLR403W, strain SFP1, stronger effect = lower value",0.906
same,normalized growth,"S. cerevisiae deletion strains, locus YML070W, strain DAK1, stronger effect = lower value",0.895
same,normalized growth,"S. cerevisiae deletion strains, locus YMR001C, strain CDC5, stronger effect = lower value",0.982
same,normalized growth,"S. cerevisiae deletion strains, locus YMR205C, strain PFK2 (second series), stronger effect = lower value",0.926
same,normalized growth,"S. cerevisiae deletion strains, locus YMR277W, strain FCP1, stronger effect = lower value",0.971
same,normalized growth,"S. cerevisiae deletion strains, locus YNL006W, strain LST8, stronger effect = lower value",0.987
same,normalized growth,"S. cerevisiae deletion strains, locus YNL020C, strain ARK1, stronger effect = lower value",0.889
same,normalized growth,"S. cerevisiae deletion strains, locus YNL161W, strain CBK1, stronger effect = lower value",0.969
same,normalized growth,"S. cerevisiae deletion strains, locus YNL183C, strain NPR1, stronger effect = lower value",0.928
same,normalized growth,"S. cerevisiae deletion strains, locus YNL207W, strain RIO2, stronger effect = lower value",0.986
same,normalized growth,"S. cerevisiae deletion strains, locus YNL222W, strain SSU72, stronger effect = lower value",0.983
same,normalized growth,"S. cerevisiae deletion strains, locus YNL307C, strain MCK1 (second series), stronger effect = lower value",0.9
same,normalized growth,"S. cerevisiae deletion strains, locus YOL078W, strain AVO1, stronger effect = lower value",0.981
same,normalized growth,"S. cerevisiae deletion strains, locus YOL136C, strain PFK27, stronger effect = lower value",0.892
same,normalized growth,"S. cerevisiae deletion strains, locus YOR061W, strain CKA2, stronger effect = lower value",0.874
same,normalized growth,"S. cerevisiae deletion strains, locus YOR119C, strain RIO1, stronger effect = lower value",0.992
same,normalized growth,"S. cerevisiae deletion strains, locus YOR231W, strain MKK1, stronger effect = lower value",0.876
same,normalized growth,"S. cerevisiae deletion strains, locus YOR329C, strain SCD5, stronger effect = lower value",0.96
same,normalized growth,"S. cerevisiae deletion strains, locus YPL031C, strain PHO85, stronger effect = lower value",0.934
same,normalized growth,"S. cerevisiae deletion strains, locus YPL153C, strain RAD53, stronger effect = lower value",0.923
same,normalized growth,"S. cerevisiae deletion strains, locus YPL204W, strain HRR25, stronger effect = lower value",0.909
same,normalized growth,"S. cerevisiae deletion strains, locus YPL209C, strain IPL1, stronger effect = lower value",0.968
same,normalized growth,"S. cerevisiae deletion strains, locus YPL256C, strain CLN2, stronger effect = lower value",0.887
same,normalized growth,"S. cerevisiae deletion strains, locus YPR025C, strain CCL1, stronger effect = lower value",0.995
same,normalized growth,"S. cerevisiae deletion strains, locus YPR106W, strain ISR1, stronger effect = lower value",0.964
same,normalized growth,"S. cerevisiae deletion strains, locus YPR111W, strain DBF20, stronger effect = lower value",0.936
same,normalized growth,"S. cerevisiae deletion strains, strain NNK1, stronger effect = lower value",0.974
same,normalized growth,"S. cerevisiae deletion strains, strain TSCII, stronger effect = lower value",0.986
CCN1CCCC1CNC(=O)c1cc(S(N)(=O)=O)ccc1OC (stereo not drawn),normalized growth,[1],0.972
same,normalized growth,"S. cerevisiae deletion strains, locus YAL040C, strain CLN3, stronger effect = lower value",0.955
same,normalized growth,"S. cerevisiae deletion strains, locus YCL061C, strain MRC1 (second series), stronger effect = lower value",0.984
same,normalized growth,"S. cerevisiae deletion strains, locus YDR363W, strain ESC2, stronger effect = lower value",0.962
same,normalized growth,"S. cerevisiae deletion strains, locus YER002W, strain NOP16, stronger effect = lower value",0.969
same,normalized growth,[11],0.973
same,normalized growth,[18],0.98
same,normalized growth,"S. cerevisiae deletion strains, locus YMR307W, strain GAS1, stronger effect = lower value",1.02
same,normalized growth,[19],1.02
same,normalized growth,"S. cerevisiae deletion strains, locus YNL175C, strain NOP13, stronger effect = lower value",0.978
same,normalized growth,"S. cerevisiae deletion strains, locus YNL197C, strain WHI3, stronger effect = lower value",0.977
same,normalized growth,"S. cerevisiae deletion strains, locus YNL224C, strain SQS1, stronger effect = lower value",0.992
same,normalized growth,[21],0.974
same,normalized growth,"S. cerevisiae deletion strains, locus YOR083W, strain WHI5 (second series), stronger effect = lower value",0.963
same,normalized growth,[23],0.993
CC(=O)Nc1ccc(S(=O)(=O)Nc2c(C)n(C)n(-c3ccccc3)c2=O)cc1,normalized growth,[1],0.999
same,normalized growth,[2],0.947
same,normalized growth,[3],1.02
same,normalized growth,[4],1.04
same,normalized growth,[5],1.04
same,normalized growth,[6],0.995
same,normalized growth,[7],1.02
same,normalized growth,[8],1.11
same,normalized growth,[9],0.974
same,normalized growth,[10],1.02
same,normalized growth,[11],0.996
same,normalized growth,"S. cerevisiae deletion strains, locus YKL190W, strain CNB1, stronger effect = lower value",1.01
same,normalized growth,[12],1.02
same,normalized growth,[13],0.995
same,normalized growth,[14],0.999
same,normalized growth,[15],1
same,normalized growth,[16],1.01
same,normalized growth,[17],1.01
same,normalized growth,[18],1.01
same,normalized growth,[19],1.06
same,normalized growth,[20],1
same,normalized growth,[21],1.01
same,normalized growth,[22],1
same,normalized growth,[23],0.974
same,normalized growth,[24],0.987
same,normalized growth,[25],1.07

# Reference: PubChem BioAssay AID1159580 (chemical genetic matrix, 2015)
